According to PubChem BioAssay (Tox21):
Results filed as inconclusive are left out. Unmarked numbers belong to inactive results. The call rests on the fitted dose curve; in most records, active means well fitted cell-killing curve with a large enough effect in the repeat runs; inconclusive means weak or mixed curves, or effect the other way; inactive means flat fitted curve, though single readings scatter.

Assay: qHTS assay to identify small molecule agonists of the estrogen receptor beta (ER-beta) signaling pathway - cell viability counter screen (AID 1259380); further: nearly all actives have a fitted effect of over 30% in size
Conditions: ER-beta-bla HEK293T viability, CellTiter-Glo luminescence, 16 h; series mostly up to 92.4 µM; activity change, negative = cytotoxicity: at the top concentration
From the text: National Center for Advancing Translational Sciences [NCATS]
NIH Chemical Genomics Center [NCGC]
U.S. Environmental Protection Agency [EPA]
National Institutes of Environmental Health Sciences [NIEHS]
National Toxicology Program [NTP]
U.S. Food and Drug Administration [FDA]
Estrogen receptor (ER), a nuclear hormone receptor, plays an important role in development, metabolic homeostasis and reproduction. Two subtypes of ER, ER-alpha and ER-beta, have similar expression patterns with some uniqueness in both types. Endocrine disrupting chemicals (EDCs) and their interactions with steroid hormone receptors like ER causes disruption of normal endocrine function. To identify the compounds that activate ER signaling, an ER beta-UAS-bla GripTite cell line (Life Technologies, Madison, WI, USA) containing a beta-lactamase reporter gene under the control of an UAS response element was used to screen Tox21 10K compound library. The cytotoxicity of the Tox21 compound library against the ER-beta-bla cell line was tested in parallel by measuring the cell viability using CellTiter-Glo assay in the same wells.
Tox21 Assay Protocol Summary:
ER-beta-UAS-bla HEK293T cells were dispensed at 2,000 cells/5 uL of assay medium containing 2% charcoal stripped FBS per well into black wall/clear-bottom 1536-well plates using a Multidrop Combi (ThermoFisher Scientific, Waltham, MA) dispenser. After the assay plates were incubated at a 37C and 5% CO2 for 6 hr, 23 nL of compounds dissolved in DMSO, positive controls or DMSO only was transferred to the assay plate by a Pintool station (Kalypsys, San Diego, CA). The plates were incubated at 37C and 5% CO2 for 16 hr. Then 1 uL of LiveBLAzerTM B/G FRET substrate was added using a BioRAPTR FRD (Flying Reagent Dispenser, Aurora Discovery, San Diego, CA) and then the plates were incubated at room temperature for 2 hours, and fluorescence intensity was measured by an Envision plate reader (PerkinElmer, Shelton, CT). For cell viability readout that measures cytotoxicity, 4 uL/well of CellTiter-Glo reagent was added into the assay plates using a FRD. After 30 min incubation at room temperature, the luminescence intensity in the plates was measured using a ViewLux (PerkinElmer) plate reader.
On the % scale 0 is the no-effect control and ±100 the full control effect.

Going from CC(C)CCO to CCCCC(CC)C(=O)OC(C)C (stereo not given), the “activity change, negative = cytotoxicity” value rises from 0.291% to 9.91%.

First: COC(OC)C(C)c1ccccc1 (stereo not given)
Second: CC(=O)OC(C)c1ccccc1 (stereo not given)
The “activity change, negative = cytotoxicity” value of the first is lower: 10.1% for the first, 10.4% for the second.

Compared with Cc1ccccc1OCC1CO1 (stereo not given), Cc1ccccc1C is lower in “activity change, negative = cytotoxicity” value: 2.45% for the first, 0.522% for the second.

Going from Nc1ccnc(=O)[nH]1 to Nc1cc(S(=O)(=O)O)ccc1S(=O)(=O)O, the “activity change, negative = cytotoxicity” value rises from 4.13% to 6.64%.

Compared with C1=C\CC/C=C\CC/1, C=C(C)[C@@H]1CC[C@@H](C)C[C@@H]1O is lower in “activity change, negative = cytotoxicity” value: 4.9% for the first, 2.88% for the second.

Going from CCOC(=O)CC(CC(=O)OCC)(OC(C)=O)C(=O)OCC to CC(C)COC(=O)CC(C(=O)OCC(C)C)S(=O)(=O)O (stereo not given), the “activity change, negative = cytotoxicity” value rises from 0.992% to 4.5%.

Going from SCCSCCS to C=CCOCC(O)CCl (stereo not given), the “activity change, negative = cytotoxicity” value rises from 1.68% to 5.88%.

First: CC1CCC(C(C)(C)S)C(=O)C1 (stereo not given)
Second: O=C1NC2NC(=O)NC2N1 (stereo not given)
The “activity change, negative = cytotoxicity” value of the first is lower: 3.06% for the first, 6.65% for the second.

Going from COc1cc(C=O)ccc1OC(=O)C(C)C to CC(C)C(=O)c1ccccc1, the “activity change, negative = cytotoxicity” value rises from -1.82% to 0.427%.

Compared with CCCCCCCC/C=C\CCCCCCCC(=O)OC[C@@H](O)[C@H]1OC[C@H](O)[C@H]1O, CCCCCCCCCCCCC1CO1 (stereo not given) is lower in “activity change, negative = cytotoxicity” value: 3.16% for the first, -3.85% for the second.

Going from CC(C)CCCCCCOC(=O)C1CCCCC1C(=O)OCCCCCCC(C)C (stereo not given) to C/C=C(\C)C(=O)OCC/C=C\CC, the “activity change, negative = cytotoxicity” value rises from -4.82% to 0.859%.

Going from C[CH2][Ge]([Cl])([CH2]C)[CH2]C to CCCCOC(=O)[C@@H](C)Oc1ccc(Oc2ccc(C(F)(F)F)cn2)cc1, the “activity change, negative = cytotoxicity” value falls from 3.52% to -1.67%.

First: CC(C)(c1ccc(Oc2ccc3c(c2)C(=O)OC3=O)cc1)c1ccc(Oc2ccc3c(c2)C(=O)OC3=O)cc1
Second: C=CCOc1c(Br)cc(Br)cc1Br
The “activity change, negative = cytotoxicity” value of the first is higher: 1.32% for the first, 0.646% for the second.

With C=C(C)C(=O)OC the “activity change, negative = cytotoxicity” value was 0.542%.

Compared with CC(C)SCc1ccco1, Cc1c(C(C)C)c(=O)n(-c2ccccc2)n1C is higher in “activity change, negative = cytotoxicity” value: 2.13% [at 42.5 µM] for the first, 4.2% [at 42.5 µM] for the second.

First: CCOC(=O)OCC/C(SC(=O)OCC)=C(\C)N(C=O)Cc1cnc(C)nc1N
Second: Cc1ccc(C(=O)C(=O)O)cc1C
The “activity change, negative = cytotoxicity” value of the first is higher: 0.71% [at 42.5 µM] for the first, -1.76% [at 42.5 µM] for the second.

Going from O=c1[nH]c(=O)c2ccccc2o1 to Cc1ccccc1C(=O)N1CC/C(=N\OS(=O)(=O)O)c2ccc(Cl)cc21, the “activity change, negative = cytotoxicity” value falls from 3.78% [at 42.5 µM] to 0.53% [at 42.5 µM].

First: CC(=O)Nc1ncc([N+](=O)[O-])s1
Second: O=C(O)c1ccccc1C(=O)Nc1ccc(S(=O)(=O)Nc2nccs2)cc1
The “activity change, negative = cytotoxicity” value of the first is lower: -1.1% [at 42.5 µM] for the first, 1.91% [at 42.5 µM] for the second.

First: Cc1oc(=O)oc1CN1CCN(c2cc3c(cc2F)c(=O)c(C(=O)O)c2n3C(C)S2)CC1 (stereo not given)
Second: C[C@@H]1C[C@H]2[C@@H]3C[C@H](F)C4=CC(=O)C=C[C@]4(C)[C@@]3(F)[C@@H](O)C[C@]2(C)[C@@]1(O)C(=O)CO
The “activity change, negative = cytotoxicity” value of the first is higher: 3.36% [at 42.5 µM] for the first, -6.66% [at 42.5 µM] for the second.

Compared with Cc1cccc(Nc2ccncc2S(=O)(=O)NC(=O)NC(C)C)c1, CC(=O)N(CC(O)CO)c1c(I)c(C(=O)NCC(O)CO)c(I)c(C(=O)NCC(O)CO)c1I (stereo not given) is lower in “activity change, negative = cytotoxicity” value: 9.79% [at 42.5 µM] for the first, 7.08% [at 42.5 µM] for the second.

For CCCCCCCCCCCCCCCC(=O)NCCO, the “activity change, negative = cytotoxicity” value was 1.65% [at 42.5 µM].
